High-throughput results: PubChem BioAssay, several laboratories
eIF4H FP inh: inhibitors of RNA binding by human eIF4H; Q15056; eIF4H fluorescence polarization binding assay; inhibition, % at 35 µM; 0.94% of 290,000 active; AID 2012;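 also: calls also rest on retests at 20 µM and on dose response follow-up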
PHOSPHO1 inh: PHOSPHO1 (human) inhibition. recombinant PHOSPHO1, absorbance phosphatase assay. AID 1565. 1.1% of 290,000 active. Q8TCT1. inhibition, % at 13.3 µM; in the data active = inhibition above about 60%
PABP polyA inh: PABP-poly(A) binding inhibition | P11940 | PABP-poly(A) RNA binding, fluorescence polarization | calls only at 35 µM | 1% of 290,000 active;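 also: calls also rest on retests at 20 µM and on dose response follow-up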
Efa HMGR inh: inhibitors of class II HMG-CoA reductase from Enterococcus faecalis; purified E. faecalis HMGR, NADPH absorbance 340 nm kinetic; inhibition, % at 10 µM; 0.41% of 190,000 active;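 active = inhibition above a set limit, the median over all tested compounds plus 3 SD, cut at about 9.5% in these data; inconclusive = no clear call, values can overlap the other calls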;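 also: enzyme runs in reverse so mevalonate oxidation gives rising NADPH absorbance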
PABP1 MLLE inh: blocks PAM2 peptide binding to the PABP1 MLLE domain; P11940; inhibition, % at 20 µM; 0.36% of 360,000 active; GST-MLLE / FITC-PAM2 fluorescence polarization; in the data active = inhibition above about 35%, passing the limit was not always enough
Numbers stand for hits. The list is not random: actives were taken first. Their share in the collection is about 2.4%. Unless noted, no rule for the calls is given here.

`CCOC(=O)CSC1=C(C#N)C(=O)NC(c2ccc(OC)cc2)S1` (stereo not given) gave eIF4H FP inh inactive, PHOSPHO1 inh 87.4, PABP polyA inh inactive, Efa HMGR inh inactive and PABP1 MLLE inh inactive.
For Cc1c(Cc2ccccc2)c(=O)oc2cc(OCC(=O)NCC3CCC(C(=O)O)CC3)ccc12 (stereo not given) the results were eIF4H FP inh inactive, PHOSPHO1 inh inactive, PABP polyA inh inactive and PABP1 MLLE inh inactive.
For CC(C)c1ccc(C(=O)NNC(=O)C2C3CCC(C3)C2C(=O)O)cc1 (stereo not given) the results were eIF4H FP inh inactive, PHOSPHO1 inh inactive and PABP polyA inh inactive.
`Cc1ccc2nc3c(cc2c1)CN(Cc1ccco1)C(=NCC1CCCO1)S3` (stereo not given) gave eIF4H FP inh inactive, PHOSPHO1 inh inactive, PABP polyA inh inactive, Efa HMGR inh inactive and PABP1 MLLE inh inactive.
For COC(=O)C1=C(C)N(C)C(=S)N(C)C1c1ccc(OC)cc1 (stereo not given) the results were eIF4H FP inh inactive, PHOSPHO1 inh inactive, PABP polyA inh inactive, Efa HMGR inh 12.2 and PABP1 MLLE inh inactive.
COc1ccc(CCc2nnc(CCC(=O)NCc3ccc4ncccc4c3)o2)cc1 was read as eIF4H FP inh inactive, PHOSPHO1 inh inactive, PABP polyA inh inactive, Efa HMGR inh inactive and PABP1 MLLE inh inactive.
Screening O=C(CCN1C(=O)c2ccccc2C1=O)NCc1ccc(Cl)cc1 returned eIF4H FP inh inactive, PHOSPHO1 inh inactive, PABP polyA inh inactive and PABP1 MLLE inh inactive.
Screening Cc1ccc(C(=O)NCC(=O)Nc2ccncc2)s1 returned eIF4H FP inh inactive, PHOSPHO1 inh inactive, PABP polyA inh inactive and PABP1 MLLE inh inactive.
`CCc1nnc(NC(=O)CSc2nc3ccc(OC)cc3[nH]2)s1` gave eIF4H FP inh inactive, PHOSPHO1 inh inactive, PABP polyA inh inactive, Efa HMGR inh inactive and PABP1 MLLE inh inactive.
For Cc1cc(C(=O)CSc2nnc(-c3ccccc3)o2)c(C)n1CC1COc2ccccc2O1 (stereo not given) the results were eIF4H FP inh inconclusive, PHOSPHO1 inh inactive, PABP polyA inh inconclusive, Efa HMGR inh inactive and PABP1 MLLE inh inactive.
Screening Cc1ccsc1/C=C/c1ccc2ccccc2n1 returned eIF4H FP inh inactive, PHOSPHO1 inh inactive, PABP polyA inh inactive, Efa HMGR inh inactive and PABP1 MLLE inh inactive.
`O=c1c2c(-c3ccco3)csc2nc(SCc2cn3cccnc3n2)n1-c1ccccc1` gave eIF4H FP inh 89, PHOSPHO1 inh inactive, PABP polyA inh active, Efa HMGR inh inactive and PABP1 MLLE inh inactive.
`CCOc1ccc2[nH]c(SCC(=O)OC)c([N+](=O)[O-])c2c1` gave eIF4H FP inh 54, PHOSPHO1 inh inactive, PABP polyA inh active, Efa HMGR inh inactive and PABP1 MLLE inh 54.
`Cc1ccc(CNC(=O)c2ccc(CN3CCOCC3)cc2)cc1` gave eIF4H FP inh inactive, PHOSPHO1 inh 83.5, PABP polyA inh inactive, Efa HMGR inh 11.4 and PABP1 MLLE inh inactive.
`Cn1c(=O)[nH]c(=O)c2c1nc(SCC(=O)O)n2CCc1ccccc1` gave eIF4H FP inh inactive, PHOSPHO1 inh 91, PABP polyA inh inactive, Efa HMGR inh inactive and PABP1 MLLE inh inactive.
Screening Cn1cnnc1SCC(=O)c1cc2ccccc2o1 returned eIF4H FP inh inactive, PHOSPHO1 inh inactive, PABP polyA inh inactive, Efa HMGR inh inactive and PABP1 MLLE inh inactive.
For COC(=O)c1ccc(CSc2nnc3n(Cc4ccccc4OC)c(=O)c4ccccc4n23)o1 the results were eIF4H FP inh inactive, PHOSPHO1 inh 73.2, PABP polyA inh inactive, Efa HMGR inh inactive and PABP1 MLLE inh inactive.
`CCOC(=O)N1CCN(S(=O)(=O)N2CCCC(C(=O)NCCc3ccc(OCC)c(OCC)c3)C2)CC1` (stereo not given) gave eIF4H FP inh inactive, PHOSPHO1 inh inactive, PABP polyA inh inactive and PABP1 MLLE inh inactive.
`Cc1c(NC2(c3nnnn3-c3ccc(Br)cc3)CCCCC2)c(=O)n(-c2ccccc2)n1C` gave eIF4H FP inh inactive, PHOSPHO1 inh inactive, PABP polyA inh inactive, Efa HMGR inh 23 and PABP1 MLLE inh inactive.
Screening Cc1ccc(-n2nc3c(c2NC(=O)C(C)(C)C)CS(=O)(=O)C3)cc1 returned eIF4H FP inh inactive, PHOSPHO1 inh inactive, PABP polyA inh inactive and PABP1 MLLE inh inactive.
For Cc1c[nH]c(=O)c([N+](=O)[O-])c1 the results were eIF4H FP inh inactive, PHOSPHO1 inh inactive, PABP polyA inh inactive and PABP1 MLLE inh inactive.
`Cc1ccc(NC(=O)CN2C(=O)S/C(=C/c3ccc(-c4cccc(C(=O)O)c4)o3)C2=O)cc1` gave eIF4H FP inh inactive, PHOSPHO1 inh inactive, PABP polyA inh active, Efa HMGR inh inactive and PABP1 MLLE inh inactive.
Screening CSC1=N/C(=C\c2ccc(C)cc2)C(=O)S1 returned eIF4H FP inh inactive, PHOSPHO1 inh inactive, PABP polyA inh inactive, Efa HMGR inh inactive and PABP1 MLLE inh inactive.
`COc1ccc(/C=N/Nc2nnc(Cc3ccccc3)c(=O)[nH]2)cc1OC` gave eIF4H FP inh inconclusive, PHOSPHO1 inh inactive, PABP polyA inh active and PABP1 MLLE inh inactive.
CCN1C=C(Cc2cccs2)C2=C(C1)C(c1cccs1)C(C#N)=C(N)O2 (stereo not given) was read as eIF4H FP inh 93.3, PHOSPHO1 inh inactive, PABP polyA inh active, Efa HMGR inh inactive and PABP1 MLLE inh inactive.
